Measured values taken from article PMC4552634, “A New Set of Chemical Starting Points with Plasmodium falciparum Transmission-Blocking Potential for Antimalarial Drug Discovery” (PLoS ONE, 2015).
The campaign covered roughly 13,000 compounds. About 3,200 (25%) showed an effect of 50% or more. The list shows a part of the results. Peptide text beside a SMILES is read from it. * marks the point of attachment. Boc = CC(C)(C)OC(=O)*

These molecules were tested on P. falciparum stage V gametocytes. Conditions: 48 h, 5 µM; inhibitor.
Set-up: BacTiter-Glo ATP luminescence viability of purified stage V gametocytes in 384-well plates, per cent inhibition versus DMSO

SMILES | % Inhibition
CN(CC1CCC(NC(=O)/C=C/c2ccc(Cl)c(Cl)c2)CC1)C1CCC(c2c[nH]c3ccccc23)CC1 (centres unmarked) [TCMDC-140213] | -15.26%
CCCn1c(Sc2ccc(C#N)c([N+](=O)[O-])c2)nnc1-c1ccc(OC)cc1 [TCMDC-135582] | 31.08%
CC(=O)Nc1ccc(CN2CCC(N(C)c3cc(NC(=O)c4cccs4)ccn3)CC2)cc1 [TCMDC-134971] | -6.674%
O=C(Nc1ccc(-c2nc3ccccc3[nH]2)cc1)c1cccc(S(=O)(=O)N2CCOCC2)c1 [TCMDC-125263] | -3.664%
CO/C(=C\C=C\c1cc2cc(Cl)c(Cl)cc2[nH]1)C(=O)NCCCN1CCN(c2cccc(OC)c2)CC1 [TCMDC-139161] | -21.84%
CCN1CCC(N(Cc2ccc(-c3ccc(C(F)(F)F)cc3)cc2)C(=O)Cn2c(CCc3cccc(F)c3F)cc(=O)c3c2CCCC3)CC1 [TCMDC-141326] | 67.51%
Nc1ccnc(N2CCC(CCOc3cc(C(F)(F)F)nc4c(C(F)(F)F)cccc34)CC2)c1 [TCMDC-141364] | 15.98%
CNCCCCCCc1ccc(CC(C)NCC(O)c2cccc(Cl)c2)cc1 (centres unmarked) [TCMDC-131495] | 95.63%
CC1(C)CN(CCC2CCC(NC(=O)/C=C/c3ccccc3F)CC2)Cc2ccc(C#N)cc21 (centres unmarked) [TCMDC-139501] | 15.62%
O=C(C=Cc1ccc(Cl)c(Cl)c1)NCCCCCN1CCC(CCNC(=O)c2cccc3ccccc23)CC1 [TCMDC-139565] | 43.11%
C[C@H](NC(=O)C1CCCC1)C(=O)Nc1ccc(-c2ccc(-c3nc4ccc(C(F)(F)F)cc4[nH]3)cc2)cc1 [TCMDC-137052] | -25.16%
COc1ccc(C2CC(=O)C3=C(C2)NC(C)=C(C(=O)OC(C)C)C3c2ccc(O)cc2)cc1OC (stereo not drawn) [TCMDC-125633] | 43.1%
FC(F)(F)c1ccc(Nc2nnnc3ccccc23)cc1 [TCMDC-125603] | 38.58%
Cc1cccc2[nH]c(-c3cccc(-c4ccc(CN5CCCC5CN)cc4)c3)nc12 (stereo not drawn) [TCMDC-132991] | 36.61%
COc1cc(Br)c(NC(=O)Nc2ccc(C(F)(F)F)c(O[C@@H]3CCN(C)C3)c2)cc1OC [TCMDC-135186] | -75.17%
CN(C)c1ccc2c(c1)Sc1cc(N(C)C)ccc1N2C(=O)CCCC(=O)O [TCMDC-125778] | 104%
C=CCn1c(Sc2ccc(C#N)c([N+](=O)[O-])c2)nnc1-c1cccc(Cl)c1 [TCMDC-135595] | 80.55%
CC(C)c1ccc(NS(=O)(=O)c2cccc(C(=O)NC3CCN(CC4CCCCC4)CC3)c2)cc1 [TCMDC-136739] | -17.03%
O=C(O)C(F)(F)F.OCC1CCN(Cc2ccc(-c3ccc(-c4nc5cc(F)ccc5[nH]4)cc3)cc2)CC1 [TCMDC-133125] | 29.73%
COc1cc2nc(N3CCC(CNC(=O)c4ccc(-c5ccccc5)cc4)CC3)nc(N)c2cc1OC [TCMDC-137787] | -6.004%
COc1cc2nc(N3CCN(c4nc(N)c5cc(OC)c(OC)cc5n4)CC3)nc(N)c2cc1OC [TCMDC-123865] | 116.7%
O=C(CC1CCCC1)N(CC1CCN(Cc2ccc(C(F)(F)F)cc2)CC1)c1ccc(N2CCOCC2)c(F)c1 [TCMDC-135855] | 9.841%
Cc1ccc2[nH]c3c(NCCCN4CCOCC4)ncnc3c2c1 [TCMDC-124068] | -37.8%
Cn1cnc(CCNC(=O)c2ccc(-c3cccc(-c4nc5cc(F)ccc5[nH]4)c3)cc2)c1 [TCMDC-132497] | -1.156%
CC(C)CCNc1nc(NCCc2ccccc2)c2cc(O)ccc2n1 [TCMDC-138405] | 95.11%
COc1ccccc1C1CCN(C2CCC(NC(=O)c3ccc4nc(-c5ccc(C)cc5)[nH]c4c3)CC2)CC1 (centres unmarked) [TCMDC-133556] | 115.6%
CC(Cc1ccc(C2=CCNCC2)cc1)NCC(O)c1cccc(C(F)(F)F)c1 (stereo not drawn) [TCMDC-131537] | 95.16%

SMILES | % Inhibition
COc1ccc(NC(=O)[C@H](Cc2ccccc2)Nc2cc(C)nc(NCCc3ccccn3)n2)cc1 [TCMDC-134746] | 109.1%
Cc1[nH]c(C)c(C(F)(F)F)c(=O)c1-c1ccc(Oc2ccc(OC(F)(F)F)cc2)cc1 [TCMDC-135444] | 33.82%
Cc1ccccc1-c1cc(=O)c2cc(NC(=O)c3cccs3)ccc2o1 [TCMDC-124947] | 11.18%
COC(=O)CC[C@H](NC(=O)[C@H](C)NC(=O)OC(C)(C)C)C(=O)OC [TCMDC-131388] (Boc-Ala-Glu(OMe)-OMe) | -20.52%
CCOc1cc(C(=O)NCc2cc(Cl)cc(Cl)c2)ccc1-c1nc2ccc(Cl)cc2[nH]1 [TCMDC-140904] | -8.665%
CCC(C)NCC(O)(c1ccc(Cl)cc1)c1ccc(Cl)cc1 (centres unmarked) [TCMDC-123502] | 68.55%
CN(C)C1CCN(CC#Cc2cc3ncnc(Nc4ccc(OCc5cccc(F)c5)c(Cl)c4)c3s2)CC1 [TCMDC-138804] | 11.68%
CCCS(=O)(=O)N1CCC(CO)(Cc2ccccc2C(F)(F)F)CC1 [TCMDC-124652] | 66.01%
Cc1cc(N[C@@H](CC(C)C)C(=O)NCc2cccc(F)c2)nc(NCCc2ccc(F)cc2)n1 [TCMDC-134792] | 53.15%
COc1ccc2nccc([C@@H](O)CN3CCC(NCc4cc5oc(=O)n(C)c5cc4F)CC3)c2c1 [TCMDC-141144] | -1.57%
CCNc1cc(C)nc(Nc2ccc(C)cc2)n1 [TCMDC-134007] | 5.581%
Cc1cnc(C(=O)Nc2cccc(-c3csc(-c4nc5ccccc5[nH]4)c3)c2)cn1 [TCMDC-132401] | -83.32%
O=C(/C=C/c1ccc(Cl)c(Cl)c1)NCCCCCN1CCCN(C(=O)Nc2cccc(Cl)c2)CC1 [TCMDC-135749] | -36.61%
CCN1CCN(c2cc(C)c3cc(NC(=O)c4cccc(Cl)c4)ccc3n2)CC1 [TCMDC-125580] | 30.18%
Cc1cccc2[nH]c(-c3cccc(-c4cccc(NC(=O)C(C)CN5CCN(C)CC5)c4)c3)nc12 (centres unmarked) [TCMDC-137150] | 88.37%
CCCc1cccc(OC)c1OCCCON1C(N)=NC(N)=NC1(C)C [TCMDC-131338] | -11.7%
Cc1ccc(F)cc1S(=O)(=O)N1CCCCC(c2ccc(C(F)(F)F)cc2)=N1 [TCMDC-134531] | -12.63%
CC(=O)NCCNc1nccc(N2CCc3ncnc(Nc4ccc(OCc5cccc(F)c5)c(Cl)c4)c3C2)n1 [TCMDC-135392] | 4.041%
Cn1nc(-c2ccc(NC(=O)Nc3ccc4ccccc4c3)c(F)c2)c2cnc(NCCN3CCOCC3)nc21 [TCMDC-141561] | 17%
OCCN1CCN(Cc2ccc(-c3cccc(-c4nc5ccc(C(F)(F)F)cc5[nH]4)c3)cc2)CC1 [TCMDC-133024] | 24.38%
CC[C@H]1CN2CC[C@H]1C[C@H]2[C@H](O)c1cc(N2CCCC2)nc2ccc(OC)cc12 [TCMDC-141217] | -33.27%
COc1cc(Nc2ccnc3cc(-c4ccncc4)ccc23)cc(OC)c1OC [TCMDC-138293] | -25.86%
CCn1c(Sc2ccc(C#N)c([N+](=O)[O-])c2)nnc1-c1cccc(Cl)c1 [TCMDC-135592] | 10.47%
Nc1nc(N)c2cc(Cc3ccccc3Cl)cnc2n1 [TCMDC-137918] | -87.91%
O=C(/C=C/c1cccc2c1OCO2)Nc1ccnc2ccncc12 [TCMDC-139845] | -12.08%
CN(C)c1cccc2c1nc(-c1ccco1)n2CCNCc1ccccc1 [TCMDC-133484] | 72.16%
